Among all 5,500 compounds or so, about 2,000 (36%) were called active. Not shown: some 18% with an inconclusive outcome. Cut-off read from the data, not from the text of the source: active = normalized growth mostly below about 0.91 (no sharp cut-off); inconclusive = no clear call, values can overlap the other calls; inactive = mostly above about 0.92. Some of the results follow.
Assay: chemical genetic growth profiling, strain panel (AID 1159580);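 note: tested at 20 µM; growth read once vehicle control cultures reached saturation at 30 °C; 1 = growth at the plate median or of vehicle wells; lower values mean less growth of the strain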
Settings: S. cerevisiae deletion strains, growth OD

Measured: normalized growth

CC12CC[C@@H](O)CC1=CC[C@@H]1C2CCC2(C)C(=O)CC[C@@H]12 (stereo partly specified)
inactive: locus YAR019C, strain CDC15, stronger effect = lower value 1.01 | locus YBL105C, strain PKC1, stronger effect = lower value 1.01 | locus YBR135W, strain CKS1, stronger effect = lower value 1.02 | locus YBR136W, strain MEC1, stronger effect = lower value 1.01 | locus YBR160W, strain CDC28, stronger effect = lower value 1.02 | locus YDL017W, strain CDC7, stronger effect = lower value 1.02 | locus YDL028C, strain MPS1, stronger effect = lower value 1.02 | locus YDL101C, strain DUN1, stronger effect = lower value 1 | locus YDL108W, strain KIN28, stronger effect = lower value 1.01 | locus YDL132W, strain cdc53, stronger effect = lower value 1.02 | locus YDL214C, strain PRR2, stronger effect = lower value 0.915 | locus YDR052C, strain DBF4, stronger effect = lower value 1.01 | locus YDR054C, strain cdc34, stronger effect = lower value 1.01 | locus YDR226W, strain ADK1, stronger effect = lower value 1.01 | locus YDR477W, strain SNF1, stronger effect = lower value 0.909 | locus YER123W, strain YCK3, stronger effect = lower value 0.822 | locus YER133W, strain GLC7, stronger effect = lower value 0.915 | locus YFL009W, strain cdc4, stronger effect = lower value 1.02 | locus YFL029C, strain CAK1, stronger effect = lower value 1.01 | locus YFR003C, strain YPI1, stronger effect = lower value 1.01 | locus YFR019W, strain FAB1, stronger effect = lower value 0.801 | locus YFR028C, strain CDC14, stronger effect = lower value 1.01 | locus YGR040W, strain KSS1, stronger effect = lower value 0.889 | locus YGR052W, strain FMP48, stronger effect = lower value 0.924 | locus YGR092W, strain DBF2, stronger effect = lower value 0.695 | locus YHR079C, strain IRE1, stronger effect = lower value 0.96 | locus YHR082C, strain KSP1, stronger effect = lower value 0.95 | locus YHR205W, strain SCH9, stronger effect = lower value 0.852 | locus YIL147C, strain SLN1, stronger effect = lower value 1.01 | locus YJL095W, strain BCK1, stronger effect = lower value 0.815 | locus YJL128C, strain PBS2, stronger effect = lower value 0.973 | locus YJL157C, strain FAR1, stronger effect = lower value 0.893 | locus YJR016C, strain ILV3, stronger effect = lower value 1.02 | locus YJR066W, strain TOR1 (second series), stronger effect = lower value 0.848 | locus YJR066W, strain TOR1, stronger effect = lower value 0.901 | locus YKL048C, strain ELM1, stronger effect = lower value 0.957 | locus YKL067W, strain YNK1, stronger effect = lower value 0.924 | locus YKL101W, strain HSL1, stronger effect = lower value 0.913 | locus YKL193C, strain SDS22, stronger effect = lower value 1.01 | locus YKL203C, strain TOR2, stronger effect = lower value 0.92 | locus YLR113W, strain HOG1, stronger effect = lower value 0.996 | locus YLR133W, strain CKI1, stronger effect = lower value 0.904 | locus YLR403W, strain SFP1, stronger effect = lower value 0.801 | locus YML070W, strain DAK1, stronger effect = lower value 0.903 | locus YMR001C, strain CDC5, stronger effect = lower value 1 | locus YMR205C, strain PFK2 (second series), stronger effect = lower value 0.916 | locus YMR277W, strain FCP1, stronger effect = lower value 1.01 | locus YNL006W, strain LST8, stronger effect = lower value 1.02 | locus YNL020C, strain ARK1, stronger effect = lower value 0.908 | locus YNL161W, strain CBK1, stronger effect = lower value 1.02 | locus YNL183C, strain NPR1, stronger effect = lower value 0.95 | locus YNL207W, strain RIO2, stronger effect = lower value 1.01 | locus YNL222W, strain SSU72, stronger effect = lower value 1.02 | locus YNL307C, strain MCK1 (second series), stronger effect = lower value 0.787 | locus YOL078W, strain AVO1, stronger effect = lower value 1 | locus YOL136C, strain PFK27, stronger effect = lower value 0.838 | locus YOR061W, strain CKA2, stronger effect = lower value 0.861 | locus YOR119C, strain RIO1, stronger effect = lower value 0.938 | locus YOR231W, strain MKK1, stronger effect = lower value 0.912 | locus YOR329C, strain SCD5, stronger effect = lower value 1.02 | locus YPL031C, strain PHO85, stronger effect = lower value 0.899 | locus YPL153C, strain RAD53, stronger effect = lower value 0.921 | locus YPL204W, strain HRR25, stronger effect = lower value 0.853 | locus YPL209C, strain IPL1, stronger effect = lower value 1.02 | locus YPL256C, strain CLN2, stronger effect = lower value 1.07 | locus YPR025C, strain CCL1, stronger effect = lower value 1.02 | locus YPR106W, strain ISR1, stronger effect = lower value 0.998 | locus YPR111W, strain DBF20, stronger effect = lower value 1 | strain NNK1, stronger effect = lower value 1 | strain TSCII, stronger effect = lower value 1.01
active: locus YHR030C, strain SLT2, stronger effect = lower value 0.787

Reference: PubChem BioAssay AID1159580 (chemical genetic matrix, 2015)
